Measured values: the supplement of paper PMC11172423
Unmarked numbers belong to inactive results.

Each compound was assayed on Madurella mycetomatis MM55 (assay: growth relative to untreated control; higher = less inhibition, active = 20 or less). Settings: 25 µM.
Summary of the method: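 Compound at 100 or 25 µM was applied for 7 days at 37 °C to hyphal fragments of M. mycetomatis MM55 or F. senegalensis CBS197.79 in 96-well plates. Fragments were suspended in colourless RPMI 1640 with L-glutamine and MOPS at 68–72% transmission at 660 nm, and viability was read with MTS (2 h, 490 nm) or resazurin (600 nm). Growth is reported as blank-corrected metabolic activity relative to the blank-corrected untreated growth control.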

**Q.** Which growth does the source give for CCOC(=O)C1=C(CC)NC2=C(C(=O)CC(C)(C)C2)C1c1ccc(Br)cc1 (configuration not stated) here?
**A.** The growth was 106%.

**Q.** How did the growth turn out when O=C(Nc1cc(Cl)cc(Cl)c1O)c1c(O)c(Cl)cc(Cl)c1Cl was run?
**A.** Its growth is 39%.

**Q.** CC(C)Nc1ncc2nc(Nc3cc(F)cc(Cl)c3)n(C3CCNCC3)c2n1 was tested. Which growth did it give?
**A.** Its growth is 91.1%.

**Q.** For C[C@H](NC(=O)c1cc2nc(C(F)(F)F)ccc2[nH]1)c1ccccc1, which growth is on record?
**A.** The growth was 86.1%.

**Q.** With CCC(CC)COC(=O)[C@H](C)NP(=O)(OC[C@H]1O[C@@](C#N)(c2ccc3c(N)ncnn23)[C@H](O)[C@@H]1O)Oc1ccccc1 (some centres not stated) as the compound, how does the growth read?
**A.** The growth was 95.1%.

**Q.** For Cc1ccc(C)c2sc(N(CCCn3ccnc3)C(=O)c3ccco3)nc12, which growth is on record?
**A.** The growth was 5.97% (active).

**Q.** Which growth does the source give for Cc1c[nH]c(-c2cccc(C(=O)NC3CCC(CCN4CCc5ccc(C#N)cc5CC4)CC3)c2)n1 (configuration not stated) here?
**A.** Its growth is 38.2%.

**Q.** Which growth does the source give for C[C@]1(c2nc3c(C(N)=O)cccc3[nH]2)CCCN1 here?
**A.** Its growth is 130%.

**Q.** For O=C(CCCN1CCC(O)(c2ccc(Cl)cc2)CC1)c1ccc(F)cc1, which growth is on record?
**A.** The growth was 76.2%.

**Q.** COc1ccc(Cl)cc1-c1nc(C(=O)NCCN2CCCCC2)c(C(C)C)s1 was tested. Which growth did it give?
**A.** The growth was 14.8% (active).

**Q.** Nc1nonc1-c1nc2c(-c3cccc(Cl)c3)nccc2n1CCCNC(=O)Cc1ccc(Cl)cc1 was tested. Which growth did it give?
**A.** The growth was 80.5%.

Same assay, conditions: 100 µM

**Q.** How did the growth turn out when CCOC(=O)C1=C(CC)NC2=C(C(=O)CC(C)(C)C2)C1c1ccc(Br)cc1 (configuration not stated) was run?
**A.** Its growth is 73.2%.

**Q.** With O=C(Nc1cc(Cl)cc(Cl)c1O)c1c(O)c(Cl)cc(Cl)c1Cl as the compound, how does the growth read?
**A.** The growth was 3.21% (active).

**Q.** With CC(C)Nc1ncc2nc(Nc3cc(F)cc(Cl)c3)n(C3CCNCC3)c2n1 as the compound, how does the growth read?
**A.** Its growth is 94.2%.

**Q.** C[C@H](NC(=O)c1cc2nc(C(F)(F)F)ccc2[nH]1)c1ccccc1 was tested. Which growth did it give?
**A.** Its growth is 56.8%.

**Q.** For CCC(CC)COC(=O)[C@H](C)NP(=O)(OC[C@H]1O[C@@](C#N)(c2ccc3c(N)ncnn23)[C@H](O)[C@@H]1O)Oc1ccccc1 (some centres not stated), which growth is on record?
**A.** The growth was 85.7%.

**Q.** How did the growth turn out when Cc1ccc(C)c2sc(N(CCCn3ccnc3)C(=O)c3ccco3)nc12 was run?
**A.** Its growth is 7.8% (active).

**Q.** Cc1c[nH]c(-c2cccc(C(=O)NC3CCC(CCN4CCc5ccc(C#N)cc5CC4)CC3)c2)n1 (configuration not stated) was tested. Which growth did it give?
**A.** The growth was 88.4%.

**Q.** C[C@]1(c2nc3c(C(N)=O)cccc3[nH]2)CCCN1 was tested. Which growth did it give?
**A.** Its growth is 87.6%.

**Q.** How did the growth turn out when O=C(CCCN1CCC(O)(c2ccc(Cl)cc2)CC1)c1ccc(F)cc1 was run?
**A.** Its growth is 4.14% (active).

**Q.** For COc1ccc(Cl)cc1-c1nc(C(=O)NCCN2CCCCC2)c(C(C)C)s1, which growth is on record?
**A.** Its growth is 6.6% (active).

**Q.** Which growth does the source give for Nc1nonc1-c1nc2c(-c3cccc(Cl)c3)nccc2n1CCCNC(=O)Cc1ccc(Cl)cc1 here?
**A.** The growth was 121%.
